# According to PubChem BioAssay (Tox21):
# Results filed as inconclusive are left out. Unmarked numbers belong to inactive results. Calls of active or inactive are those of the source. Calls come from the whole dose curve; as a rule, active = well fitted cell-killing curve with a large enough effect in the repeat runs; inconclusive = weak or mixed curves, or effect the other way; inactive = no such curve, though single readings can be large or run the other way.
# Assay: qHTS assay to identify small molecule antagonists of the progesterone receptor (PR) signaling pathway - cell viability counter screen (AID 1346798); note: nearly all actives have a fitted effect of over 50% in size
# Details: PR-UAS-bla HEK293T viability, CellTiter-Glo luminescence, 16 h; series mostly up to 92.4 µM; activity change, negative = cytotoxicity: at the top concentration
# From the text: National Center for Advancing Translational Sciences [NCATS]
# NIH Chemical Genomics Center [NCGC]
# U.S. Environmental Protection Agency [EPA]
# National Institutes of Environmental Health Sciences [NIEHS]
# National Toxicology Program [NTP]
# U.S. Food and Drug Administration [FDA]
# Progesterone receptor (PR), a nuclear hormone receptor, plays an important role in development, metabolic homeostasis and reproduction. It is activated by the steroid hormone progesterone. Endocrine disrupting chemicals (EDCs) and their interactions with steroid hormone receptors like PR causes disruption of normal endocrine function. To identify the compounds that inhibit PR signaling, a PR-UAS-bla GripTite cell line i.e. PR-UAS-bla HEK293T (Invitrogen, Carlsbad, CA, USA) containing a beta-lactamase reporter gene under the control of an UAS response element was used to screen Tox21 10K compound library. The cytotoxicity of the Tox21 compound library against the PR-bla cell line was tested in parallel by measuring the cell viability using CellTiter-Glo assay in the same wells.
# Tox21 Assay Protocol Summary:
# PR-UAS-bla HEK293T cells were dispensed at 3,000 cells/4 uL of assay medium containing 2% charcoal stripped FBS per well into black wall/clear-bottom 1536-well plates using a Multidrop Combi (ThermoFisher Scientific, Waltham, MA) dispenser. After the assay plates were incubated at a 37C and 5% CO2 for 4 hr, 23 nL of compounds dissolved in DMSO, positive controls or DMSO only was transferred to the assay plate by a Pintool station (Kalypsys, San Diego, CA), followed by addition of 1 uL of R5020 in assay medium using a Flying Reagent Dispenser (FRD, Aurora Discovery, San Diego, CA). The plates were incubated at 37C and 5% CO2 for 16 hr. Then 1 uL of LiveBLAzer B/G FRET substrate was added using a Flying Reagent Dispenser, the plates were incubated at room temperature for 2 hours, and fluorescence intensity was measured by an Envision plate reader (PerkinElmer, Shelton, CT). For cell viability readout that measures cytotoxicity, 4 uL/well of CellTiter-Glo reagent was added into the assay plates using a FRD. After 30 min incubation at room temperature, the luminescence intensity in the plates was measured using a ViewLux (PerkinElmer) plate reader.
# % is set by controls: 0 for no effect and ±100 for the full control effect; potency is the fitted concentration of half-maximal effect.
SMILES,"activity change, negative = cytotoxicity",Potency
C1=CCC(c2ccccc2)CC1 (stereo not given),5.26%,–
Cc1ncc([N+](=O)[O-])n1CC(O)CCl (stereo not given),9.05% [at 42.5 µM],–
CCCCCCCCCCCCCCCCCCN(C)C,6% [at 42.5 µM],–
Cc1cc(C)cc([N+](=O)[O-])c1,7.04%,–
CC(=O)OCC(=O)[C@@]1(O)[C@H](OC(C)=O)C[C@H]2[C@@H]3CCC4=CC(=O)C=C[C@]4(C)[C@@]3(F)[C@@H](O)C[C@@]21C,2.84% [at 42.5 µM],–
O=C(O)c1ccccc1C(=O)OCc1ccccc1,9.38%,–
C=CCCCCCCCCCCC,-5.87% [at 8.39 µM],–
COc1ccc(OC)c(NC(=O)CC(C)=O)c1,-3.98%,–
CC1=CC[C@H](CC=O)C1(C)C,-2.95%,–
CN[C@@H]1[C@@H](O)[C@@H](O[C@@H]2[C@H](O)[C@H](O[C@H]3OC(CN)=CC[C@H]3N)[C@@H](N)C[C@H]2N)OCC1(C)O (stereo not given in full),6.16% [at 42.5 µM],–
CCCCCCCCCCCCCCCC(=O)NCCO,-0.764% [at 42.5 µM],–
NS(=O)(=O)c1ccc(Cl)c(S(N)(=O)=O)c1,-2.01% [at 42.5 µM],–
CC(C)CCO,2.53%,–
Cc1c(C(C)C)c(=O)n(-c2ccccc2)n1C,13.2% [at 42.5 µM],–
BrC/C=C/CBr,20.7% [at 18.9 µM],–
COc1ccc(N=Nc2cc(C)c(N=Nc3ccc(S(=O)(=O)O)cc3)cc2OC)cc1,-15%,–
CC(=O)N(CC(O)CO)c1c(I)c(C(=O)NCC(O)CO)c(I)c(C(=O)NCC(O)CO)c1I (stereo not given),-1.08% [at 42.5 µM],–
C[N+](C)(C)CC(O)CCl (stereo not given),0.673%,–
CC(=O)c1ccc2c(c1)CCCC2,5.57%,–
C[C@H](CCC(=O)O)[C@H]1CC[C@H]2[C@@H]3[C@H](O)C[C@@H]4C[C@H](O)CC[C@]4(C)[C@H]3C[C@H](O)[C@]12C,6.7% [at 42.5 µM],–

SMILES,"activity change, negative = cytotoxicity",Potency
CO/N=C(/C(=O)N[C@@H]1C(=O)N2C(C(=O)O)=C(Cn3nnc(C)n3)CS[C@H]12)c1csc(N)n1,0.632% [at 42.5 µM],–
c1ccc(CNc2ncnc3nc[nH]c23)cc1,19.2%,–
NC(=O)NNC(N)=O,-11%,–
CCCCC(CC)C(=O)OC(C)C (stereo not given),8.07%,–
CCCCCCCCCOCC1CO1 (stereo not given),13.8%,–
Cc1cccc(NC(=S)N(C)C)c1,–,30.6 µM (active)
CCOC(=O)OCC/C(SC(=O)OCC)=C(\C)N(C=O)Cc1cnc(C)nc1N,-18.7% [at 42.5 µM],–
CC(C)SCc1ccco1,0.0448% [at 42.5 µM],–
COc1cc2c(Nc3ccc(Br)cc3F)ncnc2cc1OCC1CCN(C)CC1,-7.91% [at 42.5 µM],–
CCOC(=O)CC(CC(=O)OCC)(OC(C)=O)C(=O)OCC,-2.94%,–
CC(C)COC(=O)/C=C/c1ccccc1,-2.18%,–
CCC(CO)CO,-2.2%,–
COc1cccc2sc(N)nc12,-23.7%,–
O=S1(=O)CCCC1,3.71%,–
O=P(O)(O)OCC(O)CO (stereo not given),-4.74% [at 42.5 µM],–
O=C(COCCOCCOCC(=O)Nc1c(I)cc(I)c(C(=O)O)c1I)Nc1c(I)cc(I)c(C(=O)O)c1I,2.75% [at 42.5 µM],–
NCCc1ccn[nH]1,0.619% [at 42.5 µM],–
C=C[C@@H](C)CCC=C(C)C,-3.49%,–
CCOC(=O)C(=O)c1csc(NC=O)n1,2.83% [at 42.5 µM],–
C1=C\CC/C=C\CC/1,-2.48%,–
